Drawing on PubChem BioAssay (NCATS), this text covers outcome and Potency for 28 compounds.

The target of experiment [1] is Mitogen-activated protein kinase 10 (Mus musculus) (UniProt Q61831). As to the kind of experiment: JNK3 AlphaScreen Assay (AID 530; active = well fitted curve in either direction with a large enough effect, not every such curve was filed as active;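 also: kinase came from lysate of stimulated human HepG2 cells; signal reports phosphorylation of biotinylated GST-cJun 1-79 at Ser73 with 10 µM ATP; series mostly up to about 57 µM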). A digest of the protocol: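 qHTS format: compounds tested as titrations against IL-1beta/TNF-alpha-activated HepG2 lysate JNK3 with biotin-GST-cJun substrate and 10 uM ATP at room temperature. Loss of anti-phospho-cJun AlphaScreen signal indicates inhibition.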
(In general: Alpha assays give light when donor and acceptor beads are brought close together.)

Experiment [2] has as its target Cytochrome P450 3A4 (Homo sapiens) (UniProt P08684). Put plainly: qHTS Assay for Inhibitors and Substrates of Cytochrome P450 3A4 (AID 884). Also: potency is read from the fitted curve at half-maximal effect; nearly all actives have a fitted effect of over 50% in size. A digest of the protocol: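 20 nM human CYP3A4 with 25 uM Luciferin-PPXE (at KM) in 200 mM KPO4, preincubated 10 min with compound; NADPH regeneration started a 60 min RT reaction. Luciferin detected by luminescence, normalized to 57 uM ketoconazole as full inhibition.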
For orientation: Quantitative high-throughput screening tests each substance at several concentrations.

Experiment [3] shares this target. As to the kind of experiment: qHTS Assay for Activators of Cytochrome P450 3A4 (AID 885). Also: nearly all actives have a fitted effect of over 65% in size. The procedure, abridged:
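Steps: enzyme/substrate mix dispensed; compound added, 10 min RT; NADPH regeneration solution added, 60 min RT; luciferin detection buffer stops reaction; 20 min later luminescence measured.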

Inconclusive results are not listed. A call without a number means that no potency is given here. Calls of active or inactive are those of the source. Unless noted, calls follow the shape of the dose curve; as a rule, active = well fitted curve in the direction sought with a large enough effect; inconclusive = small, poorly fitted or top-dose-only effect, or another doubt; inactive = no such curve, though single readings can be large; an effect the other way counts as inactive or inconclusive.

Chain of Cytochrome P450 3A4 (Homo sapiens) (P08684 whole entry, looked up): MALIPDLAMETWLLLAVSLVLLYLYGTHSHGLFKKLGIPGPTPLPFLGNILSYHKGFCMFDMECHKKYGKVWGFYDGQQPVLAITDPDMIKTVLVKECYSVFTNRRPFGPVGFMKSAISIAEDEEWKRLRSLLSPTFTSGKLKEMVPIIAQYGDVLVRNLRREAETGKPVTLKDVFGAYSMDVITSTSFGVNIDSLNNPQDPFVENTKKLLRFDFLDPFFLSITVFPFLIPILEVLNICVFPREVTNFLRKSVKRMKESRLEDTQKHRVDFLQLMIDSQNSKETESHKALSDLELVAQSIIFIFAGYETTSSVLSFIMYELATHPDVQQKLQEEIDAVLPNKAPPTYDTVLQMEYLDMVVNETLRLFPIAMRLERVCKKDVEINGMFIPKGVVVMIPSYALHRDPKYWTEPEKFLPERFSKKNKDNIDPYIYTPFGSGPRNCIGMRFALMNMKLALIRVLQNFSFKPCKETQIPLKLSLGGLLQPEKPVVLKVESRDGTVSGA

Consider `CC(C)CC1(C(=O)NCCc2c[nH]c3ccccc23)C=CCN1C(=O)c1ccccc1` (configuration not stated), for which, in experiment [1], the compound was called inactive. In experiment [2], the Potency was 3.16 µM (active). In addition, the Potency result in experiment [3] was “inactive”.
As to `COC(=O)c1ccc(C(/C=C/[C@@H](C)C(=O)NCCc2c[nH]c3ccccc23)NC(=O)OCc2ccccc2)cc1` (some centres not stated), in experiment [1], the compound was called inactive. In experiment [2], the Potency was 3.16 µM (active). Further, the Potency entry in experiment [3] is “inactive”.
Regarding `C[C@]1(C(=O)NCc2cc(F)cc(C(F)(F)F)c2)C=C[C@@H](Cc2ccccc2)N1C(=O)c1ccccc1`, the compound was called inactive in experiment [1]. Moreover, the Potency in experiment [2] was 2 µM (active). In experiment [3], the Potency result was “inactive”.
Consider `CC(=O)N1CC=CC1(CC(C)C)C(=O)NCc1cc(F)cc(C(F)(F)F)c1` (configuration not stated), for which the call in experiment [1] was inactive. Further, the Potency in experiment [2] is 12.6 µM (active). The Potency entry in experiment [3] is “inactive”.
For `CC(=O)N1[C@H](Cc2ccccc2)C=C[C@]1(C)C(=O)NCCN1CCOCC1`, the call in experiment [1] was inactive. Also, the Potency in experiment [2] was 15.8 µM (active). The Potency entry in experiment [3] is “inactive”.
On to `CC(=O)N1C2(C=CC1(C)C(=O)NCc1cc(F)cc(C(F)(F)F)c1)CCCCC2` (configuration not stated), for which the result in experiment [1] was inactive. For the same compound, the Potency in experiment [2] is 10 µM (active). Also, in experiment [3], the Potency entry was “inactive”.
For the compound `COC(=O)[C@@]1(C)C=C[C@@H](Cc2ccccc2)N1C`, the outcome in experiment [1] was inactive. For the same compound, the Potency in experiment [2] is 12.6 µM (active). In experiment [3], the Potency entry is “inactive”.
`COC(=O)c1ccc(C(NC(=O)OCc2ccccc2)/C(F)=C/[C@@H](C)C(=O)N[C@@H](CO)Cc2ccccc2)cc1` (some centres not stated): the outcome in experiment [1] was inactive. Moreover, the Potency in experiment [2] is 7.94 µM (active). In addition, the Potency result in experiment [3] is “inactive”.
In the case of `COC(=O)c1ccc(C(NC(=O)OCc2ccccc2)/C(=C/[C@@H](C)C(=O)Nc2ccccc2)c2cccnc2)cc1` (some centres not stated), in experiment [1], the outcome was inactive. Besides, the Potency in experiment [2] is 1.58 µM (active). In addition, in experiment [3], the Potency result was “inactive”.
Turning to `COCCNC(=O)[C@H](C)/C=C(\c1cccnc1)C(NC(=O)OCc1ccccc1)c1ccc(C(=O)OC)cc1` (some centres not stated), in experiment [1], the call was inactive. Besides, the Potency in experiment [2] was 5.01 µM (active). For the same compound, the Potency entry in experiment [3] was “inactive”.
Consider `C=C(CC1([C@@H](NP(=O)(c2ccccc2)c2ccccc2)[C@H]2C[C@@H]2CCCC)CC1)c1ccccc1`, for which the compound was called inactive in experiment [1]. In addition, the Potency in experiment [2] was 1.58 µM (active). Besides, the Potency entry in experiment [3] is “inactive”.
In the case of `C=C(N(C)C)[C@]1(C)C[C@H]1[C@H](NC(=O)CNC(=O)OCc1ccccc1)c1ccccc1`, the result in experiment [1] was inactive. The Potency in experiment [2] is 7.94 µM (active). Moreover, the Potency entry in experiment [3] is “inactive”.
Turning to `COC(=O)c1ccc(C(NC(=O)OCc2ccccc2)/C(C)=C/[C@@H](C)C(=O)NCc2cc(C)on2)cc1` (some centres not stated), the compound was classed as inactive in experiment [1]. The Potency in experiment [2] is 2 µM (active). Besides, the Potency entry in experiment [3] was “inactive”.
For the compound `CC(=O)N1C2(C=CC1(C)C(=O)NCc1ccccn1)CCCCC2` (configuration not stated), the outcome in experiment [1] was inactive. Besides, in experiment [2], the Potency was 12.6 µM (active). For the same compound, the Potency entry in experiment [3] is “inactive”.
In the case of `COC(=O)c1ccc(C(NC(=O)OCc2ccccc2)/C(=C/[C@@H](C)C(=O)NCc2cc(C)on2)c2cccnc2)cc1` (some centres not stated), in experiment [1], the outcome was inactive. In addition, in experiment [2], the Potency was 1.58 µM (active). For the same compound, the Potency entry in experiment [3] is “inactive”.
Take `CC(C)CC1(C(=O)NCCN2CCOCC2)C=CCN1C(=O)c1ccccc1` (configuration not stated): the compound was classed as inactive in experiment [1]. For the same compound, the Potency in experiment [2] was 12.6 µM (active). The Potency entry in experiment [3] was “inactive”.
As to `CC(=O)N1[C@H](Cc2ccccc2)C=C[C@]1(C)C(=O)NCc1ccc(C)o1`, the call in experiment [1] was inactive. Further, the Potency in experiment [2] was 7.94 µM (active). For the same compound, the Potency entry in experiment [3] is “inactive”.
As to `COC(=O)c1ccc(C(NC(=O)OCc2ccccc2)/C(F)=C/[C@@H](C)C(=O)Nc2ccc(OC)cc2)cc1` (some centres not stated), the outcome in experiment [1] was inactive. In addition, the Potency in experiment [2] is 2 µM (active). The Potency entry in experiment [3] is “inactive”.
`COC(=O)c1ccc(C(NC(=O)OCc2ccccc2)/C(=C/[C@@H](C)C(=O)NCc2ccc(C)o2)c2cccnc2)cc1` (some centres not stated): in experiment [1], the compound was classed as inactive. Besides, the Potency in experiment [2] was 15.8 µM (active). The Potency entry in experiment [3] is “inactive”.
Take `CC(C)CC1(C(=O)NCC2CC2)C=CCN1C(=O)c1ccccc1` (configuration not stated): in experiment [1], the compound was classed as inactive. Further, the Potency in experiment [2] is 15.8 µM (active). Moreover, the Potency result in experiment [3] is “inactive”.
For `CC1(C(=O)NCC2CC2)C=CC2(CCCCC2)N1C(=O)c1ccccc1` (configuration not stated), the result in experiment [1] was inactive. In experiment [2], the Potency is 7.94 µM (active). The Potency entry in experiment [3] was “inactive”.
Turning to `COC(=O)c1ccc(C(NC(=O)OCc2ccccc2)/C(F)=C/[C@@H](C)C(=O)NCCO)cc1` (some centres not stated), the result in experiment [1] was inactive. Besides, in experiment [2], the Potency was 15.8 µM (active). Moreover, the Potency result in experiment [3] is “inactive”.
For the compound `CCCCCCN(C(=O)CCCCCN1C(=O)NC(C2CC2)C(C(=O)OCc2ccccc2)=C1C)C(C(=O)NCCCC)c1ccc(OCC(=O)OC)c(C(=O)OC)c1` (configuration not stated), the outcome in experiment [1] was inactive. Moreover, in experiment [2], the Potency is 3.98 µM (active). Further, in experiment [3], the Potency entry is “inactive”.
For the compound `COC(=O)c1ccc(C(NC(=O)OCc2ccccc2)/C(=C/[C@@H](C)C(=O)NCc2nc3ccccc3s2)c2cccnc2)cc1` (some centres not stated), in experiment [1], the result was inactive. Besides, the Potency in experiment [2] was 2 µM (active). Besides, the Potency result in experiment [3] was “inactive”.
Turning to `COC(=O)CNC(=O)C1(C)C=CC2(CCCCC2)N1C(C)=O` (configuration not stated), in experiment [1], the call was inactive. For the same compound, the Potency result in experiment [3] is “inactive”.
Consider `C[C@@H]1C=C[C@](Cc2ccccc2)(C(=O)NCCCNc2ncc(C(F)(F)F)cc2Cl)N1C(=O)c1ccccc1`, for which the compound was called inactive in experiment [1]. Also, the Potency result in experiment [3] is “inactive”.
For `CCNC(=O)[C@H](C)/C=C/C(NC(=O)OCc1ccccc1)c1ccc(C(=O)OC)cc1` (some centres not stated), the compound was classed as inactive in experiment [1]. Moreover, the Potency in experiment [2] was 6.31 µM (active). For the same compound, in experiment [3], the Potency entry is “inactive”.
Turning to `Cc1cc(CNC(=O)C(C)Cc2ccccc2)nn1C` (configuration not stated), the outcome in experiment [1] was inactive. Further, in experiment [2], the Potency was 10 µM (active). Besides, the Potency entry in experiment [3] is “inactive”.
